# Data taken from PubChem BioAssay AID1274 (Emory University Molecular Libraries Screening Center, 2008).
# The whole screen tested about 220,000 compounds, of which about 1,100 (0.5%) were called active. This is one part of a sample in which actives are shown more often than they occur.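 Rule for the calls: active = inhibition above about 30% (limit read from the data); inactive = the rest.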
# Molecular target: Neutrophil cytosol factor 1 (Homo sapiens) (UniProt P14598)
# Test: p47phox/p22phox peptide binding inhibitors, primary screen, biochemical, uHTS, NADPH oxidase regulatory subunit (AID 1274);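 note: 0% = p47phox with labelled peptide and 100% = labelled peptide alone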
# Details: fluorescence polarization, 2 h, at 24.7 µM, active compounds read high
# Chain of Neutrophil cytosol factor 1 (Homo sapiens) (P14598 whole entry, looked up): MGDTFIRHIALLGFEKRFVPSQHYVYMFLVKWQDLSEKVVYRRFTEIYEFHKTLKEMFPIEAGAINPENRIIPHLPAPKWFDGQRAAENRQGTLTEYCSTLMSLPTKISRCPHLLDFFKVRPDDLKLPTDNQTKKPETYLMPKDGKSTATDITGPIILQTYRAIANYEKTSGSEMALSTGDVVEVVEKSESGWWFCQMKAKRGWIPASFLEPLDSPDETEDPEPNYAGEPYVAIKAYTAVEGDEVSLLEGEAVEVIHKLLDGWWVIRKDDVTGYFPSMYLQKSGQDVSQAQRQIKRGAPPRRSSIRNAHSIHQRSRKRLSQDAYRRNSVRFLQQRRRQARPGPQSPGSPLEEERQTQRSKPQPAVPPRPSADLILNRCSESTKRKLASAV
row,Structure (SMILES),inhibition
1,COc1ccccc1CN1CCN(C(=O)Cc2ccccc2)CC1,3.15% (inactive)
2,O=C(Cc1ccccc1[N+](=O)[O-])N1CCN(Cc2ccc3c(c2)OCO3)CC1,-1.92% (inactive)
3,O=C(COc1ccc2ccccc2c1)N1CCN(Cc2ccncc2)CC1,38.1% (active)
4,COC(=O)N(c1ccc(OC)cc1)P1(=S)OCCC(C)O1 (stereo not given),2.14% (inactive)
5,COCc1cc(OC(=O)N(C)C)nc(-c2ccc(C)c(Cl)c2)n1,-3.02% (inactive)
